# Legend:
# Assay in all cases: DAPPL (digital affinity profiling via proximity ligation, sequencing); 10 mM Tris-HCl pH 7.5, 50 mM NaCl, 1 mM DTT, 4% glycerol, room temperature, 30 min; GST-TFs on glutathione beads, 16-mer random dsDNA library, 0.1% formaldehyde crosslink after washing; high values mean tight binding
# FLI1 = biological target: T1, FLI1 (Homo sapiens, UniProt Q01543 1-452); settings: protein: recombinant; tags: N-terminal GST; dsDNA, one strand shown
# T1 sequence: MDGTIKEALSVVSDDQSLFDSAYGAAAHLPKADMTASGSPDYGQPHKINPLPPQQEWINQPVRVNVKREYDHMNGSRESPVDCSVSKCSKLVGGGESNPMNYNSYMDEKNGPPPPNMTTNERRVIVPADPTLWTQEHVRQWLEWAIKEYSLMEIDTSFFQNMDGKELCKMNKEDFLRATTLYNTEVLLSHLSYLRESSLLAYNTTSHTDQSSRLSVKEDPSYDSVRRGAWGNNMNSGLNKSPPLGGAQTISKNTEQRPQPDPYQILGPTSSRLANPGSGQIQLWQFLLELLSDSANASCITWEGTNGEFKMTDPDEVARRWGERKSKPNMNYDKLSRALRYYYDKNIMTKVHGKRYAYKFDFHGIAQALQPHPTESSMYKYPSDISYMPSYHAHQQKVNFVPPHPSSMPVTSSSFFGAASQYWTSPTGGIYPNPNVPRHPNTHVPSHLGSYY
# Procedure, shortened: (§1)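 Sequencing on an Illumina NextSeq500 followed washing, crosslinking with 0.1% formaldehyde, proximity ligation (BsaI/T4 ligase, 1 h, 37 °C) and PCR amplification of pools that had been incubated for 30 min at room temperature with 200 nmole of a random double-stranded 16-mer DNA library in Tris/NaCl/DTT/glycerol buffer. Each pool held DNA-barcoded human transcription factors, expressed in yeast as GST fusions and captured on glutathione beads, plus a tag-only sample. Binding signal is a hexamer's read frequency for a factor divided by its frequency in the tag-only sample.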
# ELK1 = biological target: T2, ELK1 (Homo sapiens, UniProt P19419 1-428); settings: protein: recombinant; tags: N-terminal GST; dsDNA, one strand shown
# T2 sequence: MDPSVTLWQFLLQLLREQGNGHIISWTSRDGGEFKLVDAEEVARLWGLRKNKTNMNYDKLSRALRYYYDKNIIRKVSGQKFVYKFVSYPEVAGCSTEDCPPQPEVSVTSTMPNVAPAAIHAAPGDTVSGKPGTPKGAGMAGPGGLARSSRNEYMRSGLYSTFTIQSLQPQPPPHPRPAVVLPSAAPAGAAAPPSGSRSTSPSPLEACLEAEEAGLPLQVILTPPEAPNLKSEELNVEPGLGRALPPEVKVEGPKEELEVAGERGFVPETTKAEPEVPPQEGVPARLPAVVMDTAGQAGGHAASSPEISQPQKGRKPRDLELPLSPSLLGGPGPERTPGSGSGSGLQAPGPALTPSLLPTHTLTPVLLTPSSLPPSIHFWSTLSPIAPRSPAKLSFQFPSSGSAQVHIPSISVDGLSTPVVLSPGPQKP
# Procedure, shortened: as §1
# GABPA = biological target: T3, GABPA (Homo sapiens, UniProt Q06546 1-454); settings: protein: recombinant; tags: N-terminal GST; dsDNA, one strand shown
# T3 sequence: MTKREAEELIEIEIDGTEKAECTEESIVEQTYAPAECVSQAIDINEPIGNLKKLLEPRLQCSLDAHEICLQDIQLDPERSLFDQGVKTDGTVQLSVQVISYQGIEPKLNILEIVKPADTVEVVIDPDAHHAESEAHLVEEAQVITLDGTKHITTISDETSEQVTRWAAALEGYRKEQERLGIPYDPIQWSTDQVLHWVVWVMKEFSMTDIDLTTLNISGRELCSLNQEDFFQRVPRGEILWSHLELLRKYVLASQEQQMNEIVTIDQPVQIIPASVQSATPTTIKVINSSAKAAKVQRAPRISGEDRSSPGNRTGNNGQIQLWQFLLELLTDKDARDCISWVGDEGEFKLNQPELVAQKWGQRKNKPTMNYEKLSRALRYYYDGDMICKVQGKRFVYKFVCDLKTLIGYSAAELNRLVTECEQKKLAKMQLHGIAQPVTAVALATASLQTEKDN
# Procedure, shortened: as §1
# ELF1 = ELF1 (Homo sapiens, UniProt P32519 1-619); settings: protein: recombinant; tags: N-terminal GST; dsDNA, one strand shown
# Procedure, shortened: as §1
# SPIB = SPIB (Homo sapiens, UniProt Q01892 1-262); settings: protein: recombinant; tags: N-terminal GST; dsDNA, one strand shown
# Procedure, shortened: as §1
# ELK3 = biological target: T4, ELK3 (Homo sapiens, UniProt P41970 1-407); settings: protein: recombinant; tags: N-terminal GST; dsDNA, one strand shown
# T4 sequence: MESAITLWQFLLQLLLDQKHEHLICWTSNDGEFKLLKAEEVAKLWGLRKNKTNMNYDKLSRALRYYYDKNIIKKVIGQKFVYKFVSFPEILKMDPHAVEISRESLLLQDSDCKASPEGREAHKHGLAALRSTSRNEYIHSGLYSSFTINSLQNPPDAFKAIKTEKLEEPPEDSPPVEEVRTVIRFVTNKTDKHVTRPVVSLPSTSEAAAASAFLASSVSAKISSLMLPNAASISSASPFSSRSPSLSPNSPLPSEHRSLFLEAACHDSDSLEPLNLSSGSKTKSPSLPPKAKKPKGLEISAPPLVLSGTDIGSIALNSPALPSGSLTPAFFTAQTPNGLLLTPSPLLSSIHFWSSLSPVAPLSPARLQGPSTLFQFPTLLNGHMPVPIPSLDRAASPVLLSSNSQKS
# Procedure, shortened: as §1
# HSF1 = HSF1 (Homo sapiens, UniProt Q00613 1-529); settings: protein: recombinant; tags: N-terminal GST; chain copies: 3; dsDNA, one strand shown
# Procedure, shortened: as §1
# ELK4 = biological target: T5, ELK4 (Homo sapiens, UniProt P28324-2 1-405); settings: protein: recombinant; tags: N-terminal GST; dsDNA, one strand shown
# T5 sequence: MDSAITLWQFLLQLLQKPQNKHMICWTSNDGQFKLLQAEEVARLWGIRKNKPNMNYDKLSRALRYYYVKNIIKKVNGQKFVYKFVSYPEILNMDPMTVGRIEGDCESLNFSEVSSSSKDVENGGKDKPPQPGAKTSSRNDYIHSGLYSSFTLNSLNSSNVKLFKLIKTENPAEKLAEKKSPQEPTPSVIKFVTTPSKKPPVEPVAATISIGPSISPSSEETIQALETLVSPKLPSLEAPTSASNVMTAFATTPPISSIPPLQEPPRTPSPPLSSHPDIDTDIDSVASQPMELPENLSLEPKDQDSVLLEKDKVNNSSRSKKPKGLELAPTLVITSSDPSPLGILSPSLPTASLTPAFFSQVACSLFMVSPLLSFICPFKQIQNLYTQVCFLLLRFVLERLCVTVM
# Procedure, shortened: as §1
# ETV2 = biological target: T6, ETV2 (Homo sapiens, UniProt O00321 1-342); settings: protein: recombinant; tags: N-terminal GST; dsDNA, one strand shown
# T6 sequence: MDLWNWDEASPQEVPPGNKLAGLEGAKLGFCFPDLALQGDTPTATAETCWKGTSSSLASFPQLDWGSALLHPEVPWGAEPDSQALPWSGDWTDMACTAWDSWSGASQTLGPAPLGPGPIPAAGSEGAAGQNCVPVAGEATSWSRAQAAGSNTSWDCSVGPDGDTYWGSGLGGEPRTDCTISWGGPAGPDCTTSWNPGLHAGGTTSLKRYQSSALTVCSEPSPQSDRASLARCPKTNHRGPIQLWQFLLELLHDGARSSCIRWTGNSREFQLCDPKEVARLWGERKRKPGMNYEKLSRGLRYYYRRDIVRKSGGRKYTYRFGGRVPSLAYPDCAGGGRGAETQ
# Procedure, shortened: as §1
# ELF3 = biological target: T7, ELF3 (Homo sapiens, UniProt P78545 1-371); settings: protein: recombinant; tags: N-terminal GST; dsDNA, one strand shown
# T7 sequence: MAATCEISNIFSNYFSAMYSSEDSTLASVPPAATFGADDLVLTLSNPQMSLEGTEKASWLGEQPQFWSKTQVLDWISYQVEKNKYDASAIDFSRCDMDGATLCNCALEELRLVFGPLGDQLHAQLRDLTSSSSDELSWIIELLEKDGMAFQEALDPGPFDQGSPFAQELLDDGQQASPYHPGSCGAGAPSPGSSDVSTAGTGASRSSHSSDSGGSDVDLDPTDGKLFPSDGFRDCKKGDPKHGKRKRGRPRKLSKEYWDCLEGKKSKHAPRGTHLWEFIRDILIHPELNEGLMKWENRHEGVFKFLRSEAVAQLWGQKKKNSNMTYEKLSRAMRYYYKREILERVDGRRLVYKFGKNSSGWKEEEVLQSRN
# Procedure, shortened: as §1
# ETV1 = ETV1 (Homo sapiens, UniProt P50549 1-477); settings: protein: recombinant; tags: N-terminal GST; dsDNA, one strand shown
# Procedure, shortened: as §1
# ETV3L = biological target: T8, ETV3L (Homo sapiens, UniProt Q6ZN32 1-361); settings: protein: recombinant; tags: N-terminal GST; dsDNA, one strand shown
# T8 sequence: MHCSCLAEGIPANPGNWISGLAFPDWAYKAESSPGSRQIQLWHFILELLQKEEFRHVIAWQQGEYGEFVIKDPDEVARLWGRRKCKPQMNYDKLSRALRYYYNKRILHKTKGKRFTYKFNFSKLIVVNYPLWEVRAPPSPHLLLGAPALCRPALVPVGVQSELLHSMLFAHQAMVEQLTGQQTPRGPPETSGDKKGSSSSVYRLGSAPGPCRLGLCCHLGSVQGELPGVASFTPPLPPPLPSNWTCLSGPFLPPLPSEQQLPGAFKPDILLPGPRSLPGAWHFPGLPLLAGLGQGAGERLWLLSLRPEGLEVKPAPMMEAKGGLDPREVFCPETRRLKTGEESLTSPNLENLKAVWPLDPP
# Procedure, shortened: as §1
# SPDEF = biological target: T9, SPDEF (Homo sapiens, UniProt O95238 1-335); settings: protein: recombinant; tags: N-terminal GST; dsDNA, one strand shown
# T9 sequence: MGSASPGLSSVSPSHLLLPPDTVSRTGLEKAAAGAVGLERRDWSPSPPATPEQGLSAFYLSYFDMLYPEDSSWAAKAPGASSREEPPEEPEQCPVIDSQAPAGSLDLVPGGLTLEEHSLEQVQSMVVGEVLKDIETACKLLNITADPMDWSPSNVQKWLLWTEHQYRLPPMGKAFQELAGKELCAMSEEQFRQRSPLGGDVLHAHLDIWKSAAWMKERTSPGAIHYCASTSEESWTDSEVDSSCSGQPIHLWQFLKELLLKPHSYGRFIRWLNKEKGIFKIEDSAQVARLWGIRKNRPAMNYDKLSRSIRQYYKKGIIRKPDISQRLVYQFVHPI
# Procedure, shortened: as §1
# ETV7 = biological target: T10, ETV7 (Homo sapiens, UniProt Q9Y603 1-341); settings: protein: recombinant; tags: N-terminal GST; dsDNA, one strand shown
# T10 sequence: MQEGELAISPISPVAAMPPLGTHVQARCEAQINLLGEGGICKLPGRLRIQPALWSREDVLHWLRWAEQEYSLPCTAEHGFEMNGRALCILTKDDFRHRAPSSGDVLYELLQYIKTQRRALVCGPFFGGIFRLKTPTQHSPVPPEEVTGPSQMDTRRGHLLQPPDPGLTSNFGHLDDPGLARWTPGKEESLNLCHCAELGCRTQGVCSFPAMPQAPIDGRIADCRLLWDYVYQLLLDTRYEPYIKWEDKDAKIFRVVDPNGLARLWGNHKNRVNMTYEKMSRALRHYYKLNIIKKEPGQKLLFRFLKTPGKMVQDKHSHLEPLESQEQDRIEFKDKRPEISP
# Procedure, shortened: as §1
# ELF5 = biological target: T11, ELF5 (Homo sapiens, UniProt Q9UKW6-2 1-255); settings: protein: recombinant; tags: N-terminal GST; dsDNA, one strand shown
# T11 sequence: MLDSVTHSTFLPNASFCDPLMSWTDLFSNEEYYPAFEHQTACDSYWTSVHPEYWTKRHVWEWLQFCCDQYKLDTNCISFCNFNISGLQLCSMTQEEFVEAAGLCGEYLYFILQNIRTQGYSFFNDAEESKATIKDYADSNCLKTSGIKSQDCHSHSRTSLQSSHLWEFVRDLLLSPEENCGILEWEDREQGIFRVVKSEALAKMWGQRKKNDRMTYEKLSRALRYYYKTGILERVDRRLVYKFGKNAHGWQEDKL
# Procedure, shortened: as §1
# ETV3 = biological target: T12, ETV3 (Homo sapiens, UniProt P41162-2 1-143); settings: protein: recombinant; tags: N-terminal GST; dsDNA, one strand shown
# T12 sequence: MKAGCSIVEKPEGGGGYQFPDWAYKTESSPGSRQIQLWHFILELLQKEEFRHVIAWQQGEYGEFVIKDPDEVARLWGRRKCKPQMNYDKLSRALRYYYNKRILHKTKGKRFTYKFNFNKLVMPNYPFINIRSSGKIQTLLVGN
# Procedure, shortened: as §1
# SPIB, sequence (Q01892 whole entry): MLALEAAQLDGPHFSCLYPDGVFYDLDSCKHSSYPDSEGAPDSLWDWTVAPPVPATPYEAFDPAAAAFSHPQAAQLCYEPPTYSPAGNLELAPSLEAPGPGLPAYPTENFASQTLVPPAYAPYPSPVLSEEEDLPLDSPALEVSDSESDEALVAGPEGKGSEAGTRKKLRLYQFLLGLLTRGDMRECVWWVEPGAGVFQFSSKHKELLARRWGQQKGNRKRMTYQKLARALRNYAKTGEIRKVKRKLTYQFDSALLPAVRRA
# ELF1, sequence (P32519 whole entry): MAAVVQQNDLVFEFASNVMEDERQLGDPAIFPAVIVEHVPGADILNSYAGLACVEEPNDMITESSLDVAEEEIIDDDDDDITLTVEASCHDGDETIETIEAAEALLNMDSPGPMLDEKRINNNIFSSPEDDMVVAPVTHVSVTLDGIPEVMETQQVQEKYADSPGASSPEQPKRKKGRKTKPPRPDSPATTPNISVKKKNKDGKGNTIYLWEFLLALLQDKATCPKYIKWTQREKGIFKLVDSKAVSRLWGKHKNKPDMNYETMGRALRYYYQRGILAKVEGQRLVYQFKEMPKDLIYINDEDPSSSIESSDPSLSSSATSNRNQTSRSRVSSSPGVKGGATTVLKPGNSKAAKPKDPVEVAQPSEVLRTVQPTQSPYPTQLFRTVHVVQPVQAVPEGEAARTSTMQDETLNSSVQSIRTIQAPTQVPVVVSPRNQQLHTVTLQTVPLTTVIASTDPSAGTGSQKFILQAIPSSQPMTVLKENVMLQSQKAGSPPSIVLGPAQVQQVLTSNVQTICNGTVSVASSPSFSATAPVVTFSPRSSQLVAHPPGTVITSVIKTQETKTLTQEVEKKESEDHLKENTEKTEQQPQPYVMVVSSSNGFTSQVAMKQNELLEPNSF
# ETV1, sequence (P50549 whole entry): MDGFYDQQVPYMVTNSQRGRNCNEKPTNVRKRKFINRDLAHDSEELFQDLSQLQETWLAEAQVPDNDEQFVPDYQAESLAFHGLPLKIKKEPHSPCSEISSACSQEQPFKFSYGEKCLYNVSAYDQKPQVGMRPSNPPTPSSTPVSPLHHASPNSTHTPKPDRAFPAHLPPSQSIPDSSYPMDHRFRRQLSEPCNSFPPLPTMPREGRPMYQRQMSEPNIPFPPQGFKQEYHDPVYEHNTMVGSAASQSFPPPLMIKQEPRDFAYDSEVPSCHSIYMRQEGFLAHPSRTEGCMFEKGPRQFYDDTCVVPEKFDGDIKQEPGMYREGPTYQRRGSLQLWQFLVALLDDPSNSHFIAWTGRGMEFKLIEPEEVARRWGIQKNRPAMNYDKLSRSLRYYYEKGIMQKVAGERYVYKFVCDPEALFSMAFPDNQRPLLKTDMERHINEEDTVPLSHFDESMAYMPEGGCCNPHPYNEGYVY
# HSF1, sequence (Q00613 whole entry): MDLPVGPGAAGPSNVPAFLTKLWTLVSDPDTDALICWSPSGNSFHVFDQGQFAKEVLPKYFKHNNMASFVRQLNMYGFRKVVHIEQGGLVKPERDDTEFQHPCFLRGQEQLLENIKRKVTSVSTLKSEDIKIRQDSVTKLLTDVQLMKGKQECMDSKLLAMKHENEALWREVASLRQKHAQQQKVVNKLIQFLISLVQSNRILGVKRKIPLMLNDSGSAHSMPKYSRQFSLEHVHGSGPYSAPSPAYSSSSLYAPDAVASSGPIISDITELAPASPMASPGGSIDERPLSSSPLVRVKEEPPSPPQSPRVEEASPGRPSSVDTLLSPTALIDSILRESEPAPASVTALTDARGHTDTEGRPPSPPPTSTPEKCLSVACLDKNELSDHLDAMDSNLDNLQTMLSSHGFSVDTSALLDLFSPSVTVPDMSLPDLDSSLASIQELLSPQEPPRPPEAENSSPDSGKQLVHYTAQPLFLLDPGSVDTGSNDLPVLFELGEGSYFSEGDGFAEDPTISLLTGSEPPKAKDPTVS
sequence,measurement,setting,value
GGTTCT,binding signal,FLI1,"1.07 fold enrichment (6-mer frequency, TF over GST control)"
same,binding signal,ELK1,"1.02 fold enrichment (6-mer frequency, TF over GST control)"
same,binding signal,GABPA,"1.02 fold enrichment (6-mer frequency, TF over GST control)"
same,binding signal,ELF1,"1.03 fold enrichment (6-mer frequency, TF over GST control)"
same,binding signal,SPIB,"1.05 fold enrichment (6-mer frequency, TF over GST control)"
same,binding signal,ELK3,"1.11 fold enrichment (6-mer frequency, TF over GST control)"
same,binding signal,HSF1,"1.54 fold enrichment (6-mer frequency, TF over GST control)"
same,binding signal,ELK4,"1.03 fold enrichment (6-mer frequency, TF over GST control)"
same,binding signal,ETV2,"1.19 fold enrichment (6-mer frequency, TF over GST control)"
same,binding signal,ELF3,"1.08 fold enrichment (6-mer frequency, TF over GST control)"
same,binding signal,ETV1,"1.01 fold enrichment (6-mer frequency, TF over GST control)"
same,binding signal,ETV3L,"1.01 fold enrichment (6-mer frequency, TF over GST control)"
same,binding signal,SPDEF,"1.01 fold enrichment (6-mer frequency, TF over GST control)"
same,binding signal,ETV7,"1.01 fold enrichment (6-mer frequency, TF over GST control)"
same,binding signal,ELF5,"1.01 fold enrichment (6-mer frequency, TF over GST control)"
same,binding signal,ETV3,"1 fold enrichment (6-mer frequency, TF over GST control)"

# Source: paper PMC7862700, “An all-to-all approach to the identification of sequence-specific readers for epigenetic DNA modifications on cytosine”
